Screening results from PubChem BioAssay.
D1 antagonist – human D1 dopamine receptor antagonism; P21728; HEK293 TREx D1 cells, calcium flux, dopamine EC80; hits give low values; activity change, negative = inhibition, % at 10 µM; hit rate 3.2% among 360,000; in the data active = activity change below about -30%; also: % is scaled to controls: 0 for no effect and ±100 for the full control effect
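Using tetracycline-induced force-coupled D1 Hek293 cells and a calcium dye, signals were followed for 180 s after compound, then for 180 s after EC80 dopamine, to detect inhibitors.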
D1 ag – activates the human D1 dopamine receptor; HEK293 T-REx D1 cells, calcium flux, agonist mode; activation, % at 2 µM; hit rate 1% among 360,000; AID 504660; P21728; in the data active = activation above about 30%; also: 0% is about no effect
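Tetracycline-induced HEK293 TREx D1 cells, force-coupled to calcium signalling, were dye-loaded with a no-wash calcium kit. Compound was pin-added after a 10 s baseline. Fluorescence was read kinetically at 1 cycle/s for 180 s, with calcium rises flagged as agonism.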
D1 potentiator – enhances dopamine response at the human D1 receptor | AID 504651 | HEK293 TREx D1 cells, calcium flux, dopamine EC20 potentiation | hit rate 0.036% among 360,000 | potentiation, % at 10 µM | P21728; in the data active = potentiation above about 30%; also: 0% is about no effect
DRD3 agonist – activates the human D3 dopamine receptor; P35462; D3R DiscoveRx beta-arrestin cells, luminescence, 90 min; max activation, %; hit rate 0.58% among 410,000; AID 652048; in the data active = max activation above about 30%; also: 0% is about no effect
Target sequence (P35462 whole entry, looked up): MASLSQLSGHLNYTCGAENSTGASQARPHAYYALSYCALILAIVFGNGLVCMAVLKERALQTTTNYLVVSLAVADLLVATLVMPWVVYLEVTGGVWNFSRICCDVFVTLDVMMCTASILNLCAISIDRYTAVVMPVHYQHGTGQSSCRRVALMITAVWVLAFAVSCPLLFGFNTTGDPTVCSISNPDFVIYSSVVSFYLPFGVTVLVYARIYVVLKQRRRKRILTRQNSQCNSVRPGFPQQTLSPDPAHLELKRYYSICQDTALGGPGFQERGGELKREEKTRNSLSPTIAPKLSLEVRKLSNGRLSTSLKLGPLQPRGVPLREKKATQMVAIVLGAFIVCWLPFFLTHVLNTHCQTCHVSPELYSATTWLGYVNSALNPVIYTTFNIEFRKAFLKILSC
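Cells at 1500/well, incubated overnight, then treated with pinned compounds (dopamine as control) for 90 min at 37 degrees C. DiscoveRx reagent added for 30 - 60 minutes at room temperature; luminescence read.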
D3 antag – blocks the human D3 dopamine receptor. P35462. D3R cells, DiscoveRx beta-arrestin luminescence, antagonist mode; hits give low values. max response, negative = inhibition, %. hit rate 2.5% among 360,000. AID 652054; in the data active = max response below about -50%; inconclusive = no clear call, values can overlap the other calls; also: % is scaled to controls: 0 for no effect and ±100 for the full control effect
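Cells plated overnight at 1500 cells/well, then exposed to library compounds with dopamine controls for 90 minutes at 37 degrees C. DiscoveRx reagent added for 30–60 minutes at room temperature; luminescence read, quantitative HTS format.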
An asterisk follows results filed as active; ? = inconclusive; · = no result shown; ! = a repeat was not active. Shown are actives, neighbours in structure and some others; about 6% of the full set was active somewhere.

SMILES	D1 antagonist	D1 ag	D1 potentiator	DRD3 agonist	D3 antag
CN1CC=C(c2c[nH]c3ccccc23)CC1	-1	4	-1	-16	-85*
CCOc1cccc(CNCCc2c(C)[nH]c3ccc(OC(F)(F)F)cc23)c1O	-20	117*	-2	5	19
CCON=O	·	·	·	7	·
CC[C@@H]1C(=O)OC[C@@H]1Cc1cncn1C	26	-1	-2	0	-19
CC1(C)S[C@@H]2[C@H](N3C(=O)C(c4ccccc4)NC3(C)C)C(=O)N2[C@H]1C(=O)O (stereo partly specified)	·	·	·	-25	·
CN1C[C@H](CO)C[C@@H]2c3cccc4[nH]cc(c34)C[C@H]21	-42*	1	-7	30*	-56*
COc1ccc(OC)c(C(O)C2CCCCN2)c1 (stereo unspecified)	-1	0	10	-12	-61*
Cc1c(CC(=O)N2C[C@H]3C[C@@H](C2)c2cccc(=O)n2C3)c(=O)oc2cc(O)c(Cl)cc12	-47*	2	0	15	-9
COc1ccc(CC(=O)N(CCN(C)C)CC2CCCN(Cc3ccccc3F)C2)cc1 (stereo unspecified)	0	10	3	-9	-6
O=C(Nc1ccc2c(c1)OCO2)c1cccn(Cc2ccccc2)c1=O	·	2	4	-2	·
CN[C@@H](C)Cc1ccccc1	·	·	·	1	·
Cc1ncc(CN2CCCC(C(=O)c3cccc(Cl)c3)C2)s1 (stereo unspecified)	17	1	2	-6	-7
CCOC(C(=O)OCC(O)CN(CC)CC)(c1ccccc1)c1ccccc1 (stereo unspecified)	-1	9	-6	-5	-60*
Fc1ccc(Cn2nnnc2C(c2ccc(Cl)cc2)N2CC=C(c3ccc(F)cc3)CC2)cc1 (stereo unspecified)	-8	3	16	-4	-15
C[C@H]1CC[C@]2(NC1)O[C@H]1C[C@H]3[C@@H]4CC[C@H]5C[C@@H](O)CC[C@]5(C)[C@H]4CC[C@]3(C)[C@H]1[C@@H]2C	·	·	·	-20	·
CC[C@@H]1C(=O)OC[C@@H]1Cc1cncn1C	-71*!	3	4	11	0
COc1ccc(Br)cc1C1SCC(=O)Nc2c1c(C)nn2-c1ccccc1C (stereo unspecified)	-11	4	-1	0	·
O=C(CCN1CCOCC1)Nc1ccc(Br)cc1C(=O)c1ccccc1	20	1	-3	-5	0
O=C1NC(=O)N(c2ccc3c(c2)OCO3)C(=O)/C1=C/c1ccc(N2CCCC2)o1	4	33*	-7	-1	5
CCC(C(N)=O)N1CCCC1=O (stereo unspecified)	·	·	·	-14	·
O=C(Nc1ccc(F)c(Cl)c1)N(Cc1ccc2c(c1)OCO2)C1CCN(Cc2ccccc2)CC1	-19	17	2	-28	·
O=P(CCl)(Nc1ccccc1)C(Cl)(Cl)Cl (stereo unspecified)	-41*	0	1	-8	-26
CN1CCN(c2ccc([N+](=O)[O-])c(NCC3CCCO3)c2)CC1 (stereo unspecified)	-5	5	-1	44*	0
C=C(C)[C@H]1Cc2c(ccc3c2O[C@@H]2COc4cc(OC)c(OC)cc4[C@@H]2C3=O)O1	·	·	·	4	·
COc1ccccc1N1CCN(Cc2ccccc2Cl)CC1	11	2	-3	-21	-88*
SMILES	D1 antagonist	D1 ag	D1 potentiator	DRD3 agonist	D3 antag
C=CCN(C1=NCCN1)c1c(Cl)cccc1Cl	·	·	·	-13	·
CC(=O)O[C@H]1C(=O)[C@@]2(C)C([C@H](OC(=O)c3ccccc3)[C@]3(O)C[C@H](OC(=O)[C@H](O)[C@@H](NC(=O)Cc4ccccc4)c4ccccc4)C(C)=C1C3(C)C)[C@]1(OC(C)=O)CO[C@@H]1C[C@@H]2O (stereo partly specified)	9	4	4	-9	-50*
O=[N+]([O-])c1ccc(NC2CCN(Cc3ccccc3)CC2)c2ccncc12	5	1	0	-25	-74*
COc1ccccc1C1CC2CCC(C1OC(C)=O)N2Cc1ccccc1 (stereo unspecified)	6	1	-7	-19	-87*
O=C(NCC1=C(c2cccc3ccccc23)C[C@@H]2CC[C@H]1N2Cc1ccco1)c1cccs1	·	·	·	-13	-51*
O=C(NCCN1CCC2(CC1)C(=O)NCN2c1cccc(F)c1)c1ccc2ccccc2c1	·	·	·	-11	-89*
